# Values joined by “and” are separate entries in the source; they are usually repeats but may differ in a detail not shown here. Identical values can stand only once. Inconclusive results are not listed. Entries that show only a call come without a potency. Active and inactive are the calls of the source. Calls come from the whole dose curve; as a rule, active = well fitted inhibition curve with a large enough effect; inconclusive = small, poorly fitted or top-dose-only effect; inactive = flat fitted curve, though single readings scatter.
# Experiment: P-glycoprotein substrates identified in KB-8-5-11 adenocarcinoma cell line, qHTS therapeutic library screen (AID 1346987); note: nearly all actives have a fitted effect of over 65% in size
# Conditions: KB-8-5-11 (P-gp overexpressing) viability, CellTiter-Glo, 72 h; series mostly up to 44.5 µM
# In short: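 Compounds are pinned in dose-response onto KB-8-5-11 cells (500 cells/well, colchicine-free medium) and left 72 h at 37 degree C. CellTiter-Glo luminescence then yields AC50 values.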
# Potency is the fitted concentration of half-maximal effect.
row,Structure (SMILES),Potency
1,CC(C)C[C@H](NC(=O)[C@@H](O)[C@H](N)Cc1ccccc1)C(=O)O,23.5 µM (active)
2,COc1c(Cl)cc2c([nH]c3cnccc32)c1NC(=O)c1cccnc1C,inactive
3,Cc1c(C)c2c(c(C)c1O)CCC(C)(COc1ccc(CC3SC(=O)NC3=O)cc1)O2 (stereo not given),inactive
4,COc1ccc2c3n(c(=NC(=O)c4cccnc4)nc2c1OC)CCN3,0.651 µM (active)
5,CS(=O)(=O)c1cccc(CNc2nc(Nc3ccc4c(c3)CCC(=O)N4)ncc2C(F)(F)F)c1,inactive
6,Oc1cccc(-c2nc(N3CCOCC3)c3oc4ncccc4c3n2)c1,108 nM (active) and 517 nM (active)
7,CC(C)(Sc1ccc(CCN(CCCCC2CCCCC2)C(=O)NC2CCCCC2)cc1)C(=O)O,inactive
8,CCC(C)n1ncn(-c2ccc(N3CCN(c4ccc(OC[C@H]5CO[C@](Cn6cncn6)(c6ccc(Cl)cc6Cl)O5)cc4)CC3)cc2)c1=O (stereo not given in full),inactive
9,Cc1cccc(-c2nn(C(=S)Nc3ccccc3)cc2-c2ccnc3ccccc23)n1,inactive
10,CCn1c(-c2nonc2N)nc2cnc(Oc3cccc(NC(=O)c4ccc(OCCN5CCOCC5)cc4)c3)cc21,1.64 µM (active)
11,COCCNCCCn1c(C(=O)CF)c(-c2ccc(C)cc2)c2c(N)ncnc21,inactive
12,Clc1ccc(Nc2nnc(Cc3ccncc3)c3ccccc23)cc1,inactive
13,COc1ccccc1-c1cccc(-c2c(O)c3cc(C#N)c(Cl)cc3[nH]c2=O)c1,inactive
14,CCOc1ccn(-c2ccc(F)cc2)c(=O)c1C(=O)Nc1ccc(Oc2ccnc(N)c2Cl)c(F)c1,14.8 µM (active)
15,CNC(=O)c1ccc(N2C(=S)N(c3ccc(C#N)c(C(F)(F)F)c3)C(=O)C2(C)C)cc1F,inactive
16,O=C(Nc1ccc(F)c(C(F)(F)F)c1)Nc1nnc(-c2ccncc2)s1,inactive
17,Cc1cc2c(C(C)C)c(O)c(O)c(C=O)c2c(O)c1-c1c(C)cc2c(C(C)C)c(O)c(O)c(C=O)c2c1O,11.8 µM (active)
18,C[C@@H]1CN(Cc2ccc(F)cc2)[C@@H](C)CN1C(=O)c1cc2c(C(=O)C(=O)N(C)C)cn(C)c2cc1Cl,inactive
19,CCCc1nn(C)c2c(=O)[nH]c(-c3cc(S(=O)(=O)N4CCN(C)CC4)ccc3OCC)nc12,13.2 µM (active)
20,Cn1cc(-c2ccc3nnc(C(F)(F)c4ccc5ncccc5c4)n3n2)cn1,inactive
21,C[C@]1(c2nc3c(C(N)=O)cccc3[nH]2)CCCN1,inactive
22,CNCc1ccc(-c2[nH]c3cc(F)cc4c3c2CCNC4=O)cc1,inactive
23,N#Cc1ccc(C(c2ccc(C#N)cc2)n2cncn2)cc1,inactive
24,CCN(CC)CCCC(C)Nc1nc(C)cc(Nc2ccc3nc(C)cc(N)c3c2)n1 (stereo not given),inactive
25,CCC(C)(C)C(=O)O[C@H]1C[C@@H](C)C=C2C=C[C@H](C)[C@H](CC[C@@H]3C[C@@H](O)CC(=O)O3)[C@H]21,16.6 µM (active)
26,NC(=O)c1ccc(I)c([N+](=O)[O-])c1,inactive
27,COc1ccc(CC2=NN3C([C@@H](CCc4ccccc4)[C@@H](C)O)=NC(C)C3C(=O)N2)cc1OC (stereo not given in full),inactive
28,O=S(=O)(N=Cc1c(O)ccc2ccccc12)c1cccs1,inactive
29,COc1cc2nccc(Oc3ccc(NC(=O)NC4CC4)c(Cl)c3)c2cc1C(N)=O,inactive
30,COc1cc2c(cc1OC)CN(CCc1ccc(NC(=O)c3cccc4c(=O)c5cccc(OC)c5[nH]c34)cc1)CC2,inactive

# Reference: PubChem BioAssay (NCATS)
